From PubChem BioAssay
NPC1 promoter act = activates the NPC1 promoter. Huh7 NPC1 promoter luciferase reporter, 24 h. Potency, µM (doses to about 9.22 µM), hits mostly activators. 320,000 compounds, 2.4% hits. AID 485313; further: nearly all actives have a fitted effect of over 60% in size
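Compounds in DMSO were transferred onto Huh7 NPC1-luciferase reporter cells pre-incubated 2 h; after 24 h at 37 °C, Amplite reagent was dispensed and luminescence recorded 10 min later.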
SMN2 splice up = enhancers of SMN2 splice variant expression; HEK293 SMN2-luciferase splicing reporter, luminescence, 30-36 h; Potency, µM (series often up to 46.1 µM), usual class: activators; 210,000 compounds, 2.8% hits; AID 1458; further: nearly all actives have a fitted effect of over 55% in size
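HEK293 cells carry an SMN2 […]–luciferase reporter in which exon 7 inclusion puts luciferase in frame. Cells were plated 10-12 h before compound addition, then incubated 30-36 h at 37C. ONE-Glo luminescence was read; sodium butyrate at 4.5 mM final served as control.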
FLuc modulator = inhibits or activates purified firefly luciferase, miR-21 counter-screen. P08659. 360,000 compounds, 6.9% hits. purified FLuc, Km substrates, luminescence inhibition. Potency, µM (titrated, usually from 57.5 µM), most hits filed as inhibitors. AID 588342; further: nearly all actives have a fitted effect of over 55% in size
Target sequence (P08659 whole entry, looked up): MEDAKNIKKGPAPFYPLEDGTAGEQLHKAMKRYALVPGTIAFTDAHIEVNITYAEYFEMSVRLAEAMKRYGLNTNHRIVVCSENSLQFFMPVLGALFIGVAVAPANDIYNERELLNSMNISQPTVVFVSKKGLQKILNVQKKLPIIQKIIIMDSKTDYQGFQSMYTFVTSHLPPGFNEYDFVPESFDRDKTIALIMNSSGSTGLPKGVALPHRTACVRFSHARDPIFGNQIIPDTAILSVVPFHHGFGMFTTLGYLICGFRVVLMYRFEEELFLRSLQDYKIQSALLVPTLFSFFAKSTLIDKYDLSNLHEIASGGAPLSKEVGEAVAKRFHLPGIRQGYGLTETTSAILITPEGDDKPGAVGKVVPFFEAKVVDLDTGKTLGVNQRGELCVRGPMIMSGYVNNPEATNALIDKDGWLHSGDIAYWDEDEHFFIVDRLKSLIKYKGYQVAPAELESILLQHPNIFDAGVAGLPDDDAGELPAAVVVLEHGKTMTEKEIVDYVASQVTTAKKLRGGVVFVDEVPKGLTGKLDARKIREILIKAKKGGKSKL
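Purified P. pyralis luciferase, 10 nM final, with Km-level 10 uM D-luciferin and 10 uM ATP in 50 mM Tris acetate pH 7.5, 10 mM Mg acetate, 0.01% Tween-20, 0.05% BSA; 6-point qHTS titration about 60 µM downward; luminescence read.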
KinaseGlo FLuc = Kinase-Glo luciferase inhibition (counter-screen); Potency, µM (titrated, usually from 38.3 µM), most hits filed as inhibitors; Kinase-Glo luciferase, ATP luminescence, 8 min; 200,000 compounds, 0.28% hits; Q27757; AID 1379; further: nearly all actives have a fitted effect of over 60% in size
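Kinase-Glo luciferase light output from ATP and luciferin was measured with 10 uM ATP, within the enzyme's linear range. Buffer: 50 mM imidazole pH 7.2, 50 mM KCl, 7 mM MgCl2, 0.01% Tween 20, 0.05% BSA; luminescence read after 8 min at ambient temperature.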
Rab9 promoter act = activates the Rab9 promoter. 320,000 compounds, 2.8% hits. AID 485297. Potency, µM (highest dose often 9.22 µM), actives largely listed as activators. Huh7 Rab9 promoter-luciferase reporter, luminescence, 24 h; further: nearly all actives have a fitted effect of over 60% in size
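Cell-based reporter: Huh7 stable for Rab9 promoter-driven luciferase, plated in reduced-serum medium with 10% FBS at 1500 cells/well, compound-treated 24 h at 37 °C, luminescence read after 10 min reagent.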
ELG1 genotoxic = inducers of genotoxicity in HEK293T ELG1-luciferase cells | Potency, µM (titrated, usually from 46 µM), usual class: activators | 330,000 compounds, 1.3% hits | HEK293T ELG1-luciferase reporter, luminescence, 16 h; further: nearly all actives have a fitted effect of over 60% in size
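HEK293T cells expressing luciferase-tagged ELG1 were treated with compound or DMSO for 16 hr at 37°C. Luciferase activity was then read after 30 min with ONE-Glo at room temperature; rising signal flags genetic stress.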
A number is an active result; - = inactive; ? = inconclusive; . = not tested or not shown; [ ] = another dose, or the depositor's remark. A selection: hits, their analogues and other compounds. The true share with any hit is near 7.5%. The call rests on the fitted dose curve; in most records, active means well fitted curve in the direction sought with a large enough effect; inconclusive means small, poorly fitted or top-dose-only effect, or another doubt; inactive means no such curve, though single readings can be large; an effect the other way counts as inactive or inconclusive.

SMILES	NPC1 promoter act	SMN2 splice up	FLuc modulator	KinaseGlo FLuc	Rab9 promoter act	ELG1 genotoxic
COc1ccc(-n2cnc3ccccc32)cc1	-	-	?	-	-	-
O=C(/C=C/c1ccccc1)N1CCOCC1	-	.	?	.	?	-
O=C1C2C3C=CC(C3)C2C(=O)N1c1ccc2c(c1)OCO2 (stereo unspecified)	-	.	-	-	-	-
N#C/C(=C/c1ccc(O)cc1)c1nc(-c2ccc(-c3ccccc3)cc2)cs1	.	-	-	.	.	.
CC(C)CCOCC(=O)Nc1cccc(C(=O)O)c1	0.708µM	14.1µM	5.36µM	-	0.501µM	?
CC(Cc1ccccn1)NC(=O)c1ccc(OC2CCN(CCc3ccccc3)CC2)cc1 (stereo unspecified)	-	.	?	.	-	?
COc1ccc(NC(=O)CSc2nnc(-c3cnccn3)n2C)cc1OC	-	.	-	.	-	-
Cc1ccc(NC(=O)C2C3C=CC4(O3)C2C(=O)N(CCCN2CCCCC2)C4C(=O)NC2CCCCC2)cc1C (stereo unspecified)	-	.	-	.	-	-
CCC(=O)Nc1cccc(C(=O)/C=C/c2ccccc2)c1	-	-	10.7µM	-	-	?
Cn1c(C(=O)NCCc2ccccc2)cc2sc(Cl)cc21	.	2.82µM	1.2µM	.	.	.
COc1ccc(-c2cc(C)nc(SCc3cccc(C(=O)O)c3)n2)cc1	-	-	?	-	-	-
CC(/C=N/NC(=O)Cc1cccs1)=C\c1ccco1	?	-	?	-	?	-
CCOC(=O)c1ccccc1NC(=O)N1CC(C)Oc2ccc(C)cc21 (stereo unspecified)	.	.	-	.	.	.
O=C(O)c1ccc(-c2nc(-c3ccc(Cl)cc3Cl)cs2)cc1	1.6µM	11µM	8.5µM	-	1.4µM	?
CCn1ccc(C(=O)Oc2ccc(Cl)cc2)n1	-	-	7.6µM	-	-	-
CCOCCCNC(=O)c1ccc(OC)cc1	-	28µM	-[2.3 µM]	-	-	?
O=C(O)c1ccccc1NS(=O)(=O)c1ccc(F)c(Cl)c1	.	.	.	-	.	.
O=C(COc1ccccc1)Nc1ccc2[nH]ncc2c1	-	.	?	.	-	-
CC(=O)c1ccc(N2C(=O)Nc3ccccc3S2(=O)=O)cc1	.	.	-	.	.	.
COC(=O)c1ccc(/C=N/n2cnnc2)cc1	-	-	-	-	-	-
CC(C)(C)OC(=O)N[C@H](C(=O)OC(C)(C)C)c1ccc2ccccc2c1	-	.	-	.	-	-
CCOc1cc(/C=C2/C(=O)ON=C2C)cc(Br)c1O	-	.	21.3µM	.	-	-
O=C(Nc1ccc(Cl)cc1)C1CCCN(c2ncnc3c2nc2n3CCCCC2)C1 (stereo unspecified)	-	.	-	.	-	-
CCN(CC)C(=O)CSc1nnc(-c2ccccc2)o1	?	-	?	-	3.55µM	16.4µM
O=C(Nc1nc2ccc(F)cc2s1)C1CCN(S(=O)(=O)c2cc([N+](=O)[O-])ccc2Cl)CC1	-	-[1.84 µM]	11µM	-	-	-
SMILES	NPC1 promoter act	SMN2 splice up	FLuc modulator	KinaseGlo FLuc	Rab9 promoter act	ELG1 genotoxic
O=C(CSc1nncs1)N1CCN(C(=O)c2ccco2)CC1	-	.	-	.	-	-
CCOC(=O)c1ccccc1NC(=O)Nc1cc2c(cc1N1CCCCC1)n(C)c(=O)n2C	.	-	-	.	.	.
COc1cc(CCC(=O)N2CCN(S(=O)(=O)c3ccc(C)cc3)CC2)cc(OC)c1OC	-	.	.	.	-	-
Cc1cc(O)c(C(=O)/C=C/c2ccc(Cl)cc2)c(=O)o1	-	.	2.1µM	.	-[1.84 µM]	-
O=[N+]([O-])c1ccc2cn(-c3ccccc3)nc2c1	?	18µM	9.5µM	-	2µM	?
CCn1ccc(C(=O)Nc2ccc(Cl)cn2)n1	3.2µM	?	19µM	-	4µM	?
COc1ccc(C(=O)Nc2ccccc2C(=O)N/N=C/c2ccco2)cc1	-	.	0.477µM	2.82µM	?	?
O=[N+]([O-])c1ccc(-c2nc(Nc3cccc(O)c3)c3ccccc3n2)cc1	-	.	-	.	-[1.84 µM]	-
CC1CCN(C(=O)CSCc2ccc(Cl)cc2)CC1	?	?	19µM	-	3.2µM	15µM
Cc1cc(C)cc(NC(=O)CN2C(=O)NC(C)(c3ccccc3)C2=O)c1 (stereo unspecified)	-	-	-	-	-	-
CCN(CC)c1ccc(/C=N\NC(N)=O)cc1	-	-	?	-	-	-
COc1ccc(C(=O)N/N=C/c2c(C)[nH]c(=O)[nH]c2=O)cc1	-	-	-	-	-	-
O=C(Nc1cc(-c2nc3ccccc3s2)ccc1Cl)c1ccc2c(c1)OCO2	-	-	10.7µM	-	-	-
NS(=O)(=O)c1ccc(CCNC(=O)COC(=O)Cc2c(F)cccc2Cl)cc1	-	.	-	.	-	-
CCc1cccc(C)c1NC(=S)NCC(c1cccnc1)N1CCOCC1 (stereo unspecified)	-	-	-	-	-	-
C=CCn1c(SCc2csc(-c3ccc(C)cc3)n2)nnc1-c1ccccc1OC	-	.	21µM	.	-	-
CCOC(=O)Cc1ccc(NC(=O)n2ncc3cc(Cl)ccc32)cc1	.	.	-	.	.	.
COc1ccc(S(=O)(=O)Nc2cccc(-c3ccc(N4CCCCC4)nn3)c2)cc1F	.	.	2.69µM	.	.	.
C/C(=N\Nc1ccccc1)c1cccc(N)c1	-	.	21µM	.	?	?
Clc1ccccc1-c1nnc(-c2cccs2)o1	2.2µM	11µM	9.5µM	-	1.3µM	?
O=C(N/N=C/c1cn(-c2ccccc2)nc1-c1cccs1)c1ccncc1	-	-	11µM	-	-	-
COc1ccc(OC)c(NC(=O)CSCC(=O)O)c1	-	-	-	-	-	-
COc1ccc(OC)c(NC(=O)CSc2ncc3c(n2)-c2ccccc2N(C)S3(=O)=O)c1	.	.	-	.	.	.
COc1cc(NC(=O)c2ccc3c(c2)OCCO3)ccc1NC(=O)c1ccccc1Cl	-	.	-	.	-	-
COc1ccc(C(=O)/C=C/N2CCCCC2)cc1OC	?	-	23.9µM	-	-	-
SMILES	NPC1 promoter act	SMN2 splice up	FLuc modulator	KinaseGlo FLuc	Rab9 promoter act	ELG1 genotoxic
COc1ccc(NC(=O)CSc2nc3ccccc3c(=O)[nH]2)cc1S(N)(=O)=O	-	.	19µM	.	-	-
O=C(COc1ccc2c(c1)OCO2)Nc1cccc(F)c1	-	.	9.5µM	.	-	13µM
O=c1[nH]nc(-c2ccccc2)c2ccccc12	-	.	-	.	-	-
COc1cccc(C(=O)Nc2cccc(-c3ccc(N4CCOCC4)nn3)c2)c1	?	.	2.1µM	.	?	-
COc1cc(C=C2C(=O)c3ccccc3C2=O)ccc1O	-	.	3µM	.	-	-
CC(C)(C)CC(=O)Nc1ccc(Nc2ccccc2)cc1	-	-	12µM	-	3.2µM	-
Cc1ccc(C)c(NC(=O)c2nc(S(C)(=O)=O)ncc2N(Cc2ccc(C(C)(C)C)cc2)Cc2ccco2)c1	.	.	-	.	.	.
O=C(Nc1ccccc1C(=O)O)c1ccc2c(c1)C(=O)N(c1cccc([N+](=O)[O-])c1)C2=O	-	.	26.9µM	.	-	-
O=C(O)c1ccc(CO)o1	.	-	.	.	.	.
CC(=O)Nc1ccc(NC(=O)CCc2nc3sc4c(c3c(=O)[nH]2)CCCC4)cc1	-	.	?	.	-	-
O=C1c2ccccc2C(=O)N1CCOc1cccc(Br)c1	-	.	10.7µM	.	?	?
